Screening results (PubChem BioAssay)
HCMV antiviral – qHTS Assay for inhibitors of the human cytomegalovirus (HCMV) | HFF cells, HCMV-luciferase reporter, 72 h; hits give low values | activity change, negative = inhibition, % at 57.5 µM | 4.5% of 410,000 active | AID 1259415, 2018; in the data active means activity change below about -60%; inconclusive means no clear call, values can overlap the other calls; inactive means above about -39%
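Compounds were evaluated in HFFs infected with an HCMV luciferase reporter virus (MOI 1 PFU/cell). Luciferase in lysates collected 72 h post infection served as the replication measure.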
Lassa entry inh – qHTS for Inhibitors of binding or entry into cells for Lassa Virus. Lassa virus pseudotype entry inhibition, cell reporter. Potency, µM (doses to about 37.9 µM), actives largely listed as inhibitors. 1.2% of 300,000 active; calls by dose curve; tested in HEK293 cells; further: nearly all actives have a fitted effect of over 50% in size
FMDV inh – High Throughput Screening for Foot and Mouth Disease Virus Antivirals. Potency, µM (titrated, usually from 57.9 µM), actives largely listed as inhibitors. 1.2% of 410,000 active. FMDV antiviral cell-based qHTS; calls by dose curve; tested in HEK293T cells; further: read-out not given here; nearly all actives have a fitted effect of over 45% in size
MARV entry inh – qHTS for inhibitors of binding or entry into cells for Marburg Virus; 1.8% of 300,000 active; Marburg virus pseudotyped entry inhibition, cell reporter; Potency, µM (top dose mostly 37.8 µM), usual class: inhibitors; AID 540276, 2011; calls by dose curve; tested in HEK293 cells
Numbers stand for hits; . = inactive; ? = inconclusive; / = no result shown. Shown are actives, neighbours in structure and some others; about 6.2% of the full set was active somewhere.

SMILES	HCMV antiviral	Lassa entry inh	FMDV inh	MARV entry inh
N#C/C(=C/c1ccc(Sc2nc3ccccc3[nH]2)o1)c1cccc(Br)c1	-85.3	.	?	?
Cc1ccc2c(c1)-c1c(ssc1=S)C(C)(C)N2C(=O)CSc1nncn1C	.	?	?	?
CCCC(=O)NC(c1cccs1)c1cc([N+](=O)[O-])c2cccnc2c1O (centres undefined)	-99	?	.	?
COc1ccc(C(=O)O)cc1N1C(=O)Nc2ccccc2N1O	.	/	.	/
CC(=O)CNc1ccc(S(=O)(=O)N/N=C/c2ccccc2)cc1	.	.	.	.
Cc1ccc2cc(CN(Cc3cccs3)C(=O)c3ccco3)c3nnnn3c2c1C	/	.	/	.
Cc1oc(S(=O)(=O)N2CCOCC2)cc1C(=O)Nc1ccc(F)cc1	.	.	.	.
COc1ccccc1OCC(=O)OC/C(O)=C(\C#N)c1nc2ccccc2[nH]1	-99.4	/	.	/
COc1ccc(CCNC(=O)CCc2nc3ccccc3[nH]2)cc1OC	.	/	.	/
C/C(=N\NC(=O)c1ccc(N/N=C(\C)c2ccncc2)cc1)c1ccncc1	.	.	.	1µM
O=S1(=O)CC=C(CSC(=S)NC2CCS(=O)(=O)C2)C1 (centres undefined)	.	.	11.2µM	.
COc1cc(/C=C(\C(=O)O)c2ccc(S(=O)(=O)N3CCCC3)s2)cc(OC)c1	.	.	.	.
CCOC(=O)c1cnc2c(OC)cccc2c1N1CCN(c2ccccn2)CC1	-69	?	32µM	11µM
COc1ccc2c(c1)-c1c(ssc1=S)C(C)(C)N2C(=O)CSC1=NCCS1	-80.5	.	?	?
Cc1cccc(NC(=O)CSCC(=O)OCc2ccccn2)c1	.	.	.	.
O=C(O)C=C(Br)Br	.	/	.	/
NNC(=S)NC1CCS(=O)(=O)C1 (centres undefined)	.	.	.	?
O=c1n(-c2ccccc2)c(=O)n2n1CCCC2	.	.	.	.
CNc1ccc2ncc(-c3ccc(OC)c(OC)c3)n2n1	-83	/	.	/
Brc1ccccc1/C=N/Nc1ccc2ccccc2n1	.	?	.	11µM
Cc1ccc(C(=O)COC(=O)c2cccs2)cc1	.	.	22µM	?
CCCCNC(=O)c1[nH]c(C)c(C(C)=O)c1C	.	.	.	.
O=C1NCN(c2ccccc2)C12CCN(C(c1cccc3ccccc13)c1nnnn1Cc1ccccc1)CC2 (centres undefined)	.	/	.	/
Cc1ccc(-c2cc(-c3ccc(C)cc3)[n+](-c3ccccc3)c(-c3ccc(C)cc3)c2)cc1	/	/	7.1µM	/
CC1CCCN(C(=O)C2(NC(=O)Nc3cccc(F)c3)CCCCC2)C1 (centres undefined)	.	.	.	.
SMILES	HCMV antiviral	Lassa entry inh	FMDV inh	MARV entry inh
COc1ccc(S(=O)(=O)N2CC3CC(C2)c2cccc(=O)n2C3)cc1 (centres undefined)	-65	.	.	.
CC(=O)N/C(=C\c1ccccc1)C(=O)OCC(=O)c1ccccc1	.	.	.	?
O=c1[nH]c2ccccc2n1C1CCN(C(c2cccc3ccccc23)c2nnnn2Cc2ccccc2)CC1 (centres undefined)	-75	/	.	/
COc1ccc(C2=CC(c3ccc(OC)c(OC)c3)c3c(c4ccccc4oc3=O)O2)cc1OC (centres undefined)	-64	/	.	/
COc1ccc(Cl)cc1NC(=O)C(C)N1CCN(c2ccccn2)CC1 (centres undefined)	-74	/	?	/
O=C1c2ccccc2C(=O)N1CCCCc1cn(C[C@H]2CC[C@H](Cn3cc(CCCCN4C(=O)c5ccccc5C4=O)nn3)O2)nn1	.	/	?	/
Cn1c(CCc2nc3ccccc3[nH]2)n[nH]c1=S	.	/	.	.
Cc1ccccc1C1(CC(=O)N2CCC[C@H]2C(N)=O)CC(=O)N(C2CCCC2)C1=O (some centres undefined)	/	/	.	/
CCc1nn(CC(=O)N2CCCCC2)c(=O)c2cc3occc3n12	.	?	.	.
COc1ccc(N(C)S(=O)(=O)c2cccc(C(=O)N3CCN(c4cccc(C)c4C)CC3)c2)cc1	.	/	?	/
N#C/C(=C/c1ccc(Sc2nc3ccccc3[nH]2)o1)c1cccc(F)c1	-103.1	.	?	.
CC1(C)CCC[C@]2(C)[C@H]3Cc4cc(O)ccc4O[C@]3(C)CC[C@@H]12	-88	/	.	/
O=C(c1ccc(N2CCCCC2)c([N+](=O)[O-])c1)N1CCN(S(=O)(=O)c2ccccc2)CC1	.	?	.	.
CCC(=O)NC(c1cccs1)c1cc(Cl)c2ccccc2c1O (centres undefined)	.	/	.	/
N#C/C(=C(/O)COC(=O)CSc1ccc(Cl)cc1)c1nc2ccccc2[nH]1	-80.7	.	?	.
CCCCn1c(NS(=O)(=O)c2ccccc2)c(C(=O)OCC)c2nc3ccccc3nc21	?	?	.	4.61µM
CN(C)c1ccc(C(=O)c2ccccc2)cc1	.	.	.	.
CC(C)(C)C1CCC(CN2C(Nc3ccccc3)=NC[C@@H]2Cc2ccccc2)CC1 (some centres undefined)	-76	/	?	/
O=C(N/N=C/c1ccc2c(c1)OCO2)c1cc(-c2ccccc2)nc2ccccc12	.	?	.	?
CCOC(=O)c1cnc2c(C)cc(Cl)cc2c1N1CCN(C)CC1	-62	.	.	.
Cc1ccc(-c2cc(-c3ccc(C)cc3)[n+](-c3ccc(C(=O)[O-])cc3)c(-c3ccc(C)cc3)c2)cc1	.	/	.	/
[O-][n+]1onc2c3cc(-c4ccccc4)nnc3ccc21	-99	.	.	.
Cc1cc(C)nc(SC2c3cccc4cccc(c34)C2NS(=O)(=O)c2ccccc2)n1 (centres undefined)	.	.	.	?
COP(=S)(OC)Oc1ccc([N+](=O)[O-])cc1	/	/	22µM	/
Clc1ncc2[nH]cnc2n1	.	.	.	.
SMILES	HCMV antiviral	Lassa entry inh	FMDV inh	MARV entry inh
O=C(Cc1c[nH]c2ccccc12)NNCc1ccc(N(CCCl)CCCl)cc1	?	3.5µM	.	1.6µM
O=C(Nc1nccs1)c1ccc([N+](=O)[O-])cc1Cl	.	/	.	/
O=C(N/N=C/c1ccc2c(c1)OCO2)c1cccc2ccccc12	.	.	.	3.2µM
COc1ccc(S(=O)(=O)NCC(c2ccco2)N2CCN(c3ccccc3)CC2)cc1OC (centres undefined)	.	.	.	/
CCc1cccc(CC)c1N(COC)C(=O)Cn1c(C)nc2ccccc21	-65	.	10µM	/
CN1CCN(C2=C(Cl)C(=O)N(C3CCCCC3)C2=O)CC1	-95.3	.	.	.
Cc1nc2ccccc2n1CC(O)Cn1c(C(F)(F)F)nc2ccccc21 (centres undefined)	.	.	?	.
CCOCCCN(C(=O)Nc1ccc(Cl)cc1)C1CCN(C(C)=O)CC1	.	.	.	/
Cc1ccc2c(c1)cc(CN(Cc1cccs1)C(=O)c1ccco1)c1nnnn12	.	16µM	.	?
Fc1cccc(/C=N/Nc2ccc3ccccc3n2)c1	.	?	.	6.3µM
Cn1cc(C(=O)N/N=C/c2ccc(Br)c([N+](=O)[O-])c2)c2ccccc21	?	.	.	.
